In all, about 310,000 compounds went through this assay and about 14,000 (4.5%) showed an effect of 50% or more. Effects have a minus sign here. For the sample, strong results were picked, then their nearest neighbours and some compounds at random.
The molecules below were run against human ether-à-go-go-related gene (hERG) potassium channel (human, UniProt Q12809) (assay: primary screen, population patch clamp on CHO cells stably expressing hERG; higher = less effect of the substance).
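Note: peak tail current of the secondary pulse compared with the same well before compound.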

human ether-à-go-go-related gene (hERG) potassium channel, sequence (Q12809 whole entry, looked up): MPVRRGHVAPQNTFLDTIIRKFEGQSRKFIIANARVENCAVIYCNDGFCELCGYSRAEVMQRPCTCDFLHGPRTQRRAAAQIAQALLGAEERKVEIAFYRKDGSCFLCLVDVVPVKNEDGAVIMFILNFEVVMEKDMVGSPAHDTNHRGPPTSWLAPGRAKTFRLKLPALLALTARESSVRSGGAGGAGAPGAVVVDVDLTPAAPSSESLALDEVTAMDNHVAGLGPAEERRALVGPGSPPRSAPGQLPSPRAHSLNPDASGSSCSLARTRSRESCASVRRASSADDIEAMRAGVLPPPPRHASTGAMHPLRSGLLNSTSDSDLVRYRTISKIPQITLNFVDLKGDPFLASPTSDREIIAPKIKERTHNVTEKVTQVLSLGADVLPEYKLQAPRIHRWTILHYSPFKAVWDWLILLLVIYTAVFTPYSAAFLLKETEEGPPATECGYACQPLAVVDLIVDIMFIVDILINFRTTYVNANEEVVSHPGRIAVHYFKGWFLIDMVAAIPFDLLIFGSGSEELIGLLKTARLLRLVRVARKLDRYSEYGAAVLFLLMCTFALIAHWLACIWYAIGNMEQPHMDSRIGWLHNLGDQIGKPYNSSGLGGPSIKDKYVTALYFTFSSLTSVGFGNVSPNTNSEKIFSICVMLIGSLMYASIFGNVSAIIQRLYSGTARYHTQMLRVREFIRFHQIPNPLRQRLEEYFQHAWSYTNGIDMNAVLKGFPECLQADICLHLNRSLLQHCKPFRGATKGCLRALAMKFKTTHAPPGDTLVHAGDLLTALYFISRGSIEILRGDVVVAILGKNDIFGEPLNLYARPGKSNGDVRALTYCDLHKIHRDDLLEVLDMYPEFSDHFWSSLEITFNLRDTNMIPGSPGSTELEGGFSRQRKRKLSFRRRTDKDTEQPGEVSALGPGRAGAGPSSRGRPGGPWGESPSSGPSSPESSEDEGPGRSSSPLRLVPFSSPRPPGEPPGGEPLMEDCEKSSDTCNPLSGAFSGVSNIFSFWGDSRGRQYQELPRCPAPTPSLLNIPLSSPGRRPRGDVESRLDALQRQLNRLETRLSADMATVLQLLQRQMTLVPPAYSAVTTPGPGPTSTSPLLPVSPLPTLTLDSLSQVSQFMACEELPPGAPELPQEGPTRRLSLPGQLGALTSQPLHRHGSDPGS

Compound	hERG current change (%, negative = inhibition) at 10uM
COc1ccc(S(=O)(=O)N2CCC3(CC2)OCCN3S(=O)(=O)c2ccc(OC)cc2)cc1	-24.1%
Cc1c(C)c2ccc(OCC(=O)Nc3cccnc3)c(C)c2oc1=O	3.99%
COc1ccc(NC(=O)N(CCO)Cc2cc3c(C)cc(C)cc3[nH]c2=O)cc1	-15.3%
O=C(Oc1c(Cl)cc(Cl)c2ccccc12)N1CCCC1	-25.9%
O=C(CSc1nncn1-c1ccccc1)N1CCCC1	2.66%
CN(CCc1ccccn1)C(=O)c1cccnc1Oc1ccccc1	11.3%
CCNc1nc(Oc2ccc(C(=O)OCC)cc2)nc(N2CCOCC2)n1	-6.59%
O=C(NCc1ncc(C(F)(F)F)cc1Cl)Nc1ccccc1	3.57%
Cc1[nH]c2ccccc2c1CN1CCC(CO)(Cc2ccccc2)CC1	-47.6%
Nc1nc(Cl)cc(Sc2ccc3ccccc3c2)n1	14.1%
O=C1CCN(Cc2ccc([N+](=O)[O-])cc2)CCN1[C@H](CO)c1ccccc1	-37.4%
O=C(COc1ccccc1Cl)N1CCCC1	5.64%
COc1ccc(S(=O)(=O)Cc2ccc(C(=O)NCCc3cc(OC)ccc3OC)o2)cc1	-39.6%
CS(=O)(=O)c1ccc(C(=O)NCC2(N3CCCCC3)CCCCC2)cc1	-11%
CCn1c(=O)c(C(=O)CN2CCCc3ccccc32)c(N)n(Cc2ccccc2)c1=O	-6.1%
O=C(CCn1c(=O)oc2ccccc21)N1CCN(c2ccc(F)cc2)CC1	-58%
Cc1ccc(C(O)CN2C3=NCCN3c3ccccc32)cc1.Cl (stereo not drawn)	-61.1%
CC(C)C(NC(=O)c1ccccc1)C(=O)N1CCN(C/C=C/c2ccccc2)CC1 (stereo not drawn)	-41.2%
CC(C)Oc1ccc(CNC2CCOC(C)(C)C2)cc1 (stereo not drawn)	18%
CCOC(=O)C1(CCOc2ccccc2)CCN(Cc2cccc(OCCO)c2)CC1	-83.4%
NCc1nc(-c2ccc(Cl)cc2)no1	11.2%
CCC(=NC1CCN(Cc2ccccc2)CC1)c1c(O)[nH]c(=O)[nH]c1=O	-52.4%
CCO[C@H]1OC(C(=O)NCc2ccccc2)=C[C@@H](C2CCCCC2)[C@@H]1CCCO	-19.8%
CCCNC(=O)c1cc(C)no1	12.6%

Compound	hERG current change (%, negative = inhibition) at 10uM
CN1CCN(C(=O)/C=C\c2ccc(Cl)cc2)CC1	-41%
COc1ccc(NC(=O)CNc2cc(C)ccc2C)cc1S(=O)(=O)N1CCOCC1	-8.85%
COc1ccc(OC)c(Nc2nc(-c3ccc(O)c(O)c3)cs2)c1	10.8%
COc1cccc(OCC(O)CN2CCN(c3ncccn3)CC2)c1.Cl (stereo not drawn)	-11%
CC(C)(C)c1ccc(C(=O)N2CCC(=O)N(C(CO)Cc3ccccc3)CC2)cc1 (stereo not drawn)	-16.7%
N#Cc1c(N)n(-c2cccc(C(=O)O)c2)c2nc3ccccc3nc12	14.6%
Cc1ccccc1C(=O)Nc1ccc2c(c1)OCCO2	6.96%
CCCCOc1ccc(C(=O)Nc2ccc(N3CCN(C)CC3)cc2)cc1	-10.2%
CCN1CCN(CC(O)COCc2cc(OC)c(OC)c(OC)c2)CC1.Cl (stereo not drawn)	22.2%
O=C(c1ccc(Cl)cc1)N(Cc1cccs1)C1CCS(=O)(=O)C1 (stereo not drawn)	-24.4%
c1ccc(-c2nc(NCCCn3ccnc3)c3ccccc3n2)cc1	-59.3%
CSc1cccc(NC(=S)N2CCC(N(C)C3CCCCC3)CC2)c1	-64.4%
COc1ccccc1Nc1nc(NCCO)nc(N)c1[N+](=O)[O-]	2.88%
COc1ccc(CCN(C)c2ccc(C(N)=O)cc2[N+](=O)[O-])cc1OC	-6.3%
COc1cc(NC(=O)NCC2CCN(Cc3ccccc3F)CC2)cc(OC)c1	-14.9%
Cc1ccc2c(c1)c1nnc(SCC(=O)Nc3ccc(N(C)C)cc3)nc1n2CC(=O)O	6%
CCOC(=O)CNC(=O)CSc1nnc(-c2ccc(OC)cc2)n1CC	10.5%
Cn1c(NCc2cccc(Br)c2)nc2ccccc21	-22.2%
CCCOc1ccc(C(=O)N/N=C/c2ccc(-c3ccc(S(=O)(=O)Nc4ncccn4)cc3)o2)cc1	-7.38%
CCCn1c2ccccc2c2cnn(CC(=O)NC(C)CC)c(=O)c21 (stereo not drawn)	7.84%
CC(C)(C)NC(=O)C(=O)NNC(=O)COc1ccc(Br)cc1	5.23%
CCOc1c(CNCCCSc2nc(C)cc(C)n2)cccc1OC.Cl	-11.1%
O=C(COC(=O)c1cccc(-n2cnnn2)c1)c1ccccc1	-4.63%
Cl.OC(CNCc1ccccc1)COCc1ccc(Cl)cc1 (stereo not drawn)	-50.3%

Compound	hERG current change (%, negative = inhibition) at 10uM
COc1cccc(NC(=O)C(C)Sc2nnc(C3CC3)n2C2CC2)c1 (stereo not drawn)	-67%
CC(/C=N/NC(=O)CNc1n[nH]c(=O)[nH]c1=O)c1ccccc1 (stereo not drawn)	2.52%
CNC(=O)[C@@]1(Cc2ccccc2)C=C[C@@H](C)N1C(C)=O	5.07%
CCOc1ccccc1N(CC(=O)NC(C)(C)C)C(=O)CCC(=O)Nc1nccs1	-4.92%
CN(C)Cc1c(O)ccc2occ(C(=O)c3ccccc3)c12	-52.8%
CC1=C(C(=O)OCc2ccccc2)C(c2ccc(C#N)cc2)NC(=O)N1CCCC(=O)O (stereo not drawn)	10.9%
CCCN(c1ccc(C)cc1)c1nc(=O)c2cccnc2s1	-28%
Cc1cc(/N=C/C=C2\N(C)c3ccccc3C2(C)C)n(CCC#N)n1	-29.8%
CC1(C)NC(=O)N(CC(=O)N2CCN(c3cccc(Cl)c3)CC2)C1=O	-6.67%
Cc1cc(C)n(-c2cccc(CN3CCC(CO)(Cc4ccccc4)CC3)c2)n1	-58.1%
CC(CNC(=O)c1ccc(OC2CCN(Cc3ccccn3)CC2)cc1)c1ccccc1 (stereo not drawn)	-76.5%
CCOC(=O)C1(CCOC)CCN(Cc2cccc(OCc3ccccc3)c2)CC1	-42.4%
COc1ccc(CN2CCN(Cc3ccc(CO)o3)CC2CCO)cc1C (stereo not drawn)	-8.64%
COCCCn1c(C(=O)N2CC(C)OC(C)C2)cc2c(=O)n3ccccc3nc21 (stereo not drawn)	-9.36%
COc1ccc(NC(=O)CC(C)CC(=O)NCc2ccc(F)cc2)c(OC)c1 (stereo not drawn)	-4.08%
COc1cccc(/C=C/C(=O)OCC(=O)Nc2ccc(Cl)cn2)c1	28.1%
C=CCN(C(=O)CCC(=O)Nc1cc(C)on1)C(C(=O)NC1CCCC1)c1ccc(CC)cc1 (stereo not drawn)	-17.5%
O=C(Nc1ccc(S(=O)(=O)N2CCOCC2)cc1)c1ccc([N+](=O)[O-])o1	-28.8%
Cc1ccc(N/C(N)=N/c2nc(C)cc(C)n2)cc1	-68.7%
CC(O)CC(C(=O)NNc1ccccc1)C(=O)NNc1ccccc1 (stereo not drawn)	21%
CCOc1ccc(NCc2nc3ccccc3n2CCOc2ccccc2)cc1	-11.6%
C/C(=N\Nc1ccc2nncn2n1)c1ccc(Br)s1	6.83%
N#CCCn1cc(/C=N/NC(N)=S)c(-c2ccccc2)n1	-28%
COc1ccc(CCNC(=O)c2c[nH]c3ccccc3c2=O)cc1OC	-1.95%

Compound	hERG current change (%, negative = inhibition) at 10uM
CCOC(=O)CON1C(=O)c2ccccc2C1=O	-5.5%
OCC1(CCc2ccccc2)CCCN(CCCC(F)(F)F)C1 (stereo not drawn)	-51.7%
Cc1cccc(NC(=S)NC2CC3CCCC(C2)N3Cc2ccccc2)c1C (stereo not drawn)	-10.4%
c1ccc(CCN2CCC(N3CCN(c4ccccc4)CC3)CC2)cc1	-66.4%
CN1CCN(C(=O)/C(=C/c2cccs2)NC(=O)c2ccco2)CC1	-70.5%
Cn1cnnc1SCCNS(=O)(=O)c1ccccc1	10.8%
CCSc1nnc(CNc2ccc(F)cc2)n1CC1CCCO1 (stereo not drawn)	-15.1%
O=C(c1ccccc1)c1cc(-c2ccccn2)c(N2CCOCC2)s1	-29.4%
COc1ccc2c(c1OC)C(=O)OC2C1c2c(cc3c(c2OC)OCO3)CCN1C (stereo not drawn)	-1.42%
CN(C)CCCOc1ccc(C(C)(C)c2ccccc2)cc1.O=C(O)C(=O)O	-16.5%
CN1CCN(C(=O)/C(=C/c2ccco2)NC(=O)c2ccccc2)CC1	-67.6%
O=C(Nc1ccccc1Cl)OC1CCCCC1	22.7%
CCOc1ccc(NC(=O)Cn2nc(C(N)=O)c3ccccc3c2=O)cc1S(=O)(=O)N1CCCC1	0.537%
Cc1[nH]c(C)c(S(=O)(=O)N2CCCCC2)c1C(=O)N1CCCCC1	4.27%
Cc1cccc(OCc2nnc(SCC(=O)Nc3cccc(C(=O)N4CCOCC4)c3)o2)c1C	-2.16%
O=C(c1cc(-c2ccc(Cl)cc2)on1)N1CCOCC1	-0.136%
O=C(c1ccc(-c2ccccc2Cl)o1)N1CCN(c2ccccc2O)CC1	8.64%
COC(=O)c1cccc(NC(=O)CC2C(=O)NCCN2C(=O)Nc2cc(C)cc(C)c2)c1 (stereo not drawn)	11%
O=C1NC2=C(CCc3ccccc32)C(c2ccc(Br)cc2)N1 (stereo not drawn)	-56.3%
CCC(C)N(C)C1CCN(C(=S)Nc2cccc(SC)c2)CC1 (stereo not drawn)	-45.8%
CCOc1ccc(OCCC(=O)OCC(=O)NC2CCCCC2)cc1	11.4%

From article PMC4336329 (PLoS ONE, 2015)
